Compound activity (PubChem BioAssay)
A selection: hits, their analogues and other compounds. The true share with any hit is near 3.7%.
Autofluor counter = counter-screen for toxin protease inhibitors: compound fluorescence; compound autofluorescence counterscreen, microsphere flow cytometry; hits give high values; fluorescence intensity (test concentration not listed); 3.1% of 360,000 active; AID 624483; in the data active means fluorescence intensity above about 16000; inconclusive means no clear call, values can overlap the other calls
BoNT-F LC inh = inhibitors of Botulinum neurotoxin F light chain protease | AID 588497 | Multiplex microsphere protease cleavage assay, flow cytometry | inhibition, % at 10 µM | 0.22% of 360,000 active; in the data active means inhibition above about 35%, passing the limit was not always enough; inconclusive means no clear call, values can overlap the other calls; further: plate controls were buffer without enzyme for full effect and enzyme alone for no effect
MazEF act = activators of E. coli MazEF toxin-antitoxin RNase | FAM/BHQ RNA-DNA oligo cleavage fluorescence, 5 h | 0.32% of 350,000 active | P0AE70 | activation, % at 20 µM; in the data active means activation above about 50%
BoNT-A LC inh2 = inhibitors of Botulinum neurotoxin A light chain protease | 0.17% of 360,000 active | inhibition, % at 10 µM | multiplex microsphere protease substrate cleavage, flow cytometry; further: plate controls were buffer without enzyme for full effect and enzyme alone for no effect
Anthrax LF inh2 = inhibitors of Bacillus anthracis lethal factor protease | AID 588501 | P15917 | 0.12% of 360,000 active | inhibition, % at 10 µM | multiplex microsphere protease cleavage assay, LF; further: plate controls were buffer without enzyme for full effect and enzyme alone for no effect
* hit, by the source's call; u = inconclusive; x = no result shown. Unless noted, no stated cut-off is given here; in the data, active means inhibition above about 30%; inconclusive means no clear call, values can overlap the other calls; inactive means below that.

SMILES | Autofluor counter | BoNT-F LC inh | MazEF act | BoNT-A LC inh2 | Anthrax LF inh2
COc1ccc(C)cc1S(=O)(=O)N(C)CC(=O)N1CCCC1 | 3830 | u | 4.2 | -3.2 | 2.1
O=C1c2ccccc2C(=O)N1CCc1nc(-c2ccncc2)no1 | 19470* | 2.0 | 3.4 | 2.3 | -8.3
Nc1nnc(SCC(=O)N2CCN(Cc3ccccc3)CC2)s1 | 16406* | 0.1 | -1.0 | u | 1.5
O=C(c1ccc(Cl)c(Cl)c1)c1cnc(Nc2ccccc2)s1 | 16510* | -0.8 | -17.1 | -0.1 | -0.7
N#Cc1ccc(S(=O)(=O)NC2CCN(Cc3ccccc3)CC2)cc1 | 4899 | u | 8.7 | u | 18.8
O=[N+]([O-])c1cc(-n2cnnn2)ccc1N1CCC(Cc2ccccc2)CC1 | 16952* | -4.8 | -5.7 | -1.3 | -3.5
CCOc1ccc(NC(=O)CSc2nnc(-c3ccncc3)n2CC2CCCO2)cc1 (stereo unspecified) | 3671 | -1.0 | 1.4 | 0.2 | -1.4
O=C(CN1CCCCC1)N1c2ccccc2CCc2ccccc21 | 3047 | 3.7 | -7.2 | -1.1 | 2.9
Cc1[nH]n(-c2ccccc2)c(=O)c1N=Nc1cccc(Cl)c1 | 3809 | -15.4 | 7.6 | -2.8 | 3.5
Cc1ccc(S(=O)(=O)N/N=C2/CCCCC2C2CCCCC2)cc1[N+](=O)[O-] (stereo unspecified) | 1931 | -3.7 | 0.8 | -0.4 | -2.2
Cc1cccc(NC(=O)CCC(=O)c2cccs2)n1 | x | x | 7.6 | x | x
NNC(=O)c1nn(-c2ccc(Cl)cc2)ccc1=O | 23538* | -4.2 | 7.2 | u | -2.0
Cc1cccn2c(=O)c(C=O)c(N3CCC4(CC3)OCCO4)nc12 | 3492 | u | 13.4 | 1.8 | -3.4
Cc1cc(Br)ccc1NC(=O)CN(C)C(=O)C1CSC2(C)CCC(=O)N12 (stereo unspecified) | 4335 | -9.0 | 4.5 | -0.8 | -0.4
O=C1N(Cc2cccc(Cl)c2)C[C@@H]2C[C@@H](c3cccc4cccnc34)N3CCC[C@@]123 | 24208* | 0.6 | -3.1 | 2.1 | -10.1
CCC(NC(=O)OC(C)(C)C)C(=O)Oc1ccc2c3c(c(=O)oc2c1)CCC3 (stereo unspecified) | 17288* | -3.6 | -1.4 | -1.3 | -4.7
Cc1cc(S(=O)(=O)Nc2cc(C)c(O)c(C)c2)c(C)s1 | 16803* | -5.0 | -18.5 | -2.8 | -5.6
CCOC(=O)CC1(NC(=O)C2CCC(=O)N(CCc3ccccc3)C2)CCCCC1 (stereo unspecified) | 5052 | 4.6 | 8.8 | -0.3 | -2.5
CCC(NC(=O)OC(C)(C)C)C(=O)Oc1cc(C)cc2oc(=O)c3c(c12)CCC3 (stereo unspecified) | 20994* | -1.6 | 7.1 | -0.7 | -0.3
CCOC(=O)c1ccc(-c2cccc(C(F)(F)F)c2)nc1C | 22705* | -2.8 | -6.4 | 0.8 | -1.5
NS(=O)(=O)c1ccc(NC(=O)c2ccc(S(=O)(=O)N3CCc4ccccc43)cc2)cc1 | 2543 | 1.7 | 11.7 | -0.4 | 0.5
CN(C)Cc1nc2ccccc2c(=O)n1CC#N | 3186 | -3.6 | 1.5 | -0.8 | -1.0
CC1=C(C#N)C(c2ccccc2)C2=C(N1)c1ccccc1C2=O (stereo unspecified) | 2586 | -6.7 | 13.9 | -0.4 | -4.2
CCn1c(CNC(=O)c2ccco2)nnc1SCC(=O)Nc1ccc(Br)cc1F | 20415* | 7.6 | 9.8 | 4.9 | -5.3
CC(=O)c1cccc(NC(=O)NCCc2c[nH]c3ccccc23)c1 | 3867 | u | -8.5 | 1.0 | -2.8
SMILES | Autofluor counter | BoNT-F LC inh | MazEF act | BoNT-A LC inh2 | Anthrax LF inh2
Cc1cc(N2CCN(C)CC2)nc2ccc(NC(=O)CCC(=O)NCCC3=CCCCC3)cc12 | 21266* | -5.9 | -1.9 | -2.1 | -1.3
COc1ccc(NC(=O)CSc2nc(O)cc(=O)n2-c2ccc(OC)cc2)cc1 | 3836 | -14.5 | 1.9 | -1.1 | 14.7
COC(=O)/C=c1/sc2n(c1=O)CCN=2 | 4418 | 17.8 | 4.3 | 1.4 | -2.6
C/C(CCc1ccc2c(c1)OCO2)=N\NC(=O)c1ccccc1 | 2635 | -3.2 | -0.3 | -0.6 | 0.1
CCOC(=O)C1=NS(=O)(=O)NC(C)=C1 | 2998 | 0.6 | 8.6 | -0.3 | -4.5
c1ccc2c(c1)oc1c(N3CCOCC3)ncnc12 | 2705 | -2.1 | 6.3 | 0.1 | -0.1
CN(C)c1ccc(C(=O)N/N=C/c2ccccn2)cc1 | 6399 | -1.8 | -3.4 | -0.1 | -0.5
COc1ccccc1NC(=O)Cc1noc(CSc2nnc(C)s2)n1 | 22803* | -0.9 | 0.4 | 0.4 | -1.4
C=CCN1C(=O)/C(=C/c2ccc(-c3ccc(F)cc3)o2)SC1=S | 3620 | 26.1 | -107.9 | 78.6* | 63.7*
COc1ccccc1-c1ccc(NC2CCCCC2)nn1 | 23544* | -1.5 | 0.8 | 2.9 | 6.7
O=C(CNC(=O)c1ccc(Cl)cc1Cl)OCCCn1c(=O)[nH]c2ccccc21 | 4188 | 16.3 | -12.5 | 1.3 | 3.7
O=C(COC(=O)C1CC2CCCC(C1)C2=O)NNC(=O)c1ccc([N+](=O)[O-])cc1 (stereo unspecified) | 6541 | 4.5 | 3.7 | -4.7 | 3.9
N#CC1CC(c2ccc([N+](=O)[O-])cc2)=NN1c1ccc([N+](=O)[O-])cc1 (stereo unspecified) | 4278 | 2.9 | 562.9* | 19.3 | 7.9
NC(=O)c1cc([N+](=O)[O-])c(Cl)cc1NCc1cccnc1 | 3038 | -3.6 | -4.8 | -0.4 | -4.7
COC(=O)c1cccc(NC(=S)NC(C)C)c1 | 3935 | -5.4 | -8.2 | -0.4 | -1.7
O=C(Nc1cccc(-c2nc3ncccc3o2)c1)c1sc2cc(Cl)ccc2c1Cl | 22567* | 1.6 | -64.4 | u | 0.4
COC(F)(C(=O)Nc1ccc2c(c1)C(=O)NC2=O)C(F)(F)F (stereo unspecified) | 22859* | 1.9 | 2.3 | 1.2 | 2.6
CCOC(=O)Cn1c2ccc(OC)cc2c2nc3ccccc3nc21 | 4083 | 6.8 | 276.2* | 1.3 | 6.0
Nc1ccccc1C(=O)NN=Cc1cccnc1 | 5791 | -1.6 | x | 0.3 | 6.3
COC1(OC)C=CC(=O)C=C1NC(=O)c1ccccc1OC(C)=O | 3841 | -3.3 | -16.8 | -0.3 | -15.0
O=C(c1ccc(NS(=O)(=O)c2ccc(Cl)c(Cl)c2)cc1)N1CCOCC1 | 5291 | -11.1 | 1.9 | -1.1 | -1.8
COC(=O)c1cc(NC(=O)Nc2cc(OC)ccc2OC)cc(C(=O)OC)c1 | 23932* | -2.0 | 5.3 | -0.3 | -1.5
COc1cccc(N2C(=O)CC(=O)NC2=O)c1 | 23335* | -0.6 | -8.4 | -1.2 | -0.9
CCCC1C(c2ccc(OC)cc2)C(C#N)(C#N)C2(C#N)CC1(N)NC2=O (stereo unspecified) | 20036* | 0.9 | 4.7 | 1.1 | -1.1
COc1ccc(NC(=O)CSc2n[nH]c(CNc3cccc(C)c3)n2)cc1 | 2937 | -25.9 | -14.5 | 0.3 | 11.4
COC(=O)Cc1c(O)ccn(Cc2cccc3ccccc23)c1=O | 21316* | 0.0 | 5.9 | 1.0 | -0.7
Cc1ccc(OCC(=O)Nc2ccc(Cl)cc2)c(-n2nc3ccccc3n2)c1 | 5370 | -8.0 | 69.4* | 2.1 | -2.2
COc1ccc(C2CC(c3cccs3)=NN2C(=O)CSc2nc(=O)n3cc(C)ccc3n2)cc1 (stereo unspecified) | 5744 | 0.1 | -8.4 | -2.5 | -2.3
